Activity calls are given as the source filed them. Rule for the calls: active = hit-call score of the fitted dose curve at least 0.9, where 1 is the maximum; inactive = score below 0.9.
These compounds were tested on Early growth response protein 1 (EGR1) transcription factor, EGR1 (gene 1958) (assay: LTEA_HepaRG_EGR1: Life Technologies and Expression Analysis (LTEA) Assay for Early growth response protein 1 (EGR1) transcription factor using HepaRG (AID 2283490)). Conditions: mRNA level, 48 h; actives raise or lower the signal.
Protocol: LTEA_HepaRG is a cell based, multiplexed-readout assay that uses HepaRG, a human liver cell line, with measurements taken at 48 hours after chemical dosing on a 96-well plate.LTEA_HepaRG_EGR1 is one of 102 assay component(s) measured in the LTEA HepaRG cell culture assay. It is a marker of Cell proliferation, survival, death.Data from the assay component LTEA_HepaRG_EGR1 was analyzed into 1 endpoint. This assay endpoint, LTEA_HepaRG_EGR1, was analyzed with bidirectional fitting relative to DMSO as the negative control and baseline of activity. Using a type of inducible reporter, measures of mRNA induction for gain or loss-of-signal activity can be used to understand regulation of transcription factor activity. To generalize the intended target to other relatable targets, this assay endpoint is annotated to the dna binding intended target family, where the subfamily is zinc finger.
A total of 1060 chemcials from the ToxCast library were tested in eight-point concentration-response experiments. Cell culture and cytotoxicity assays were conducted at Thermo Fisher Scientific's Custom Services facility (Madison, WI). A single lot of human HepaRG cells (Thermo Fisher Scientific, Frederick, MD) was used for the cell culture experiments. 96-well format collagen type I coated plates of human HepaRG cells were prepared using established methods. Briefly, cryopreserved HepaRG cells were thawed, plated at a density of approximately 100,000 cells/well in HepaRG Thaw, Plate, and General Purpose media (HPRG770, Thermo Fisher Scientific), and incubated for 48 hours. 0.5% DMSO was selected as vehicle control to balance the requisite need of DMSO in HepaRG cultures to maintain differentiation (for example, baseline metabolism, proportions of hepatocytes vs. cholangiocytes), while enabling further hepatic receptor pathway activation (for example, PXR and CAR) in response to chemical exposure. 48 hours after plating, the culture medium was replaced with HepaRG Serum-Free Incudtion Media. Cells were exposed to each test chemical in duplicate and maintained in CO2 incubators for another 48 hours. Chemical plates were thawed to room temperature and 200x concentrations of treatment groups were prepared. 8-point conentration-reponse curves were made with the highest exposure at 100 uM, followed by half-log dilutions, all in 0.5% DMSO. Each test plate contained variouse controls, induction positive controls (1mM phenobarbital), cytotoxicity positive controls ([…] aflatoxin B1), vehicle controls (0.5% DMSO), and total lysis controls (0.5% DMSO). Cell morphology images were taken using an Essen IncuCyte FLR automated microscope, with six 96-well plates imaged in about 24 minutes. Images were captured and exported and JPEG files. Spent culture media was transfered to black-well plates for the LDH assay, and remaining media was sorted at -80 C for later use. Cells were treated with RLT buffer and frozen until shipped for gene expression analysis. Total RNA was isolated from the cell suspension in 75 uL of Buffer RLT (Qiagen, Germantown, MD 20874) by Quintiles/Expression Analysis (Durham, NC) using a custom isolation procedure. Total RNA from each plate well was transferred to a preamplification plate. Fluidigm's 96.96 Dynamic ArrayTM (Fluidigm, Amsterdam, the Netherlands) technology was used for gene expression analyses by quantitative reverse transcription polymerase chain reaction (qRT-PCR, performed by Quintiles/Expression Analysis, Durham, NC)89. Standard TaqManTM Assays (Applied Biosystems/ThermoFisher Scientific, Foster City, CA) were used to assess the expression of 93 genes selected based on their selectivity and sensitivity to important hepatic receptors known to be modulated by environmental chemicals; importance in human hepatocyte functionality; and hepatotoxicity. […]

Row | Compound | outcome | AC50
1 | CC1=NNC(=O)N(/N=C/c2cccnc2)C1 | inactive | 
2 | CC(C)N(C(=O)SCC(Cl)=C(Cl)Cl)C(C)C | inactive | 
3 | COP(=O)(NC(C)=O)SC (stereo not given) | inactive | 
4 | Nc1c(Cl)cc([N+](=O)[O-])cc1Cl |  | 31.8 µM (active)
5 | CCc1cccc(C)c1N(C(=O)CCl)C(C)COC (stereo not given) | inactive | 
6 | CCOP(=S)(Oc1cnc(C(C)(C)C)nc1)OC(C)C (stereo not given) | inactive | 
7 | CC(COc1ccc(Oc2ccccc2)cc1)Oc1ccccn1 (stereo not given) | inactive | 
8 | COc1ccc(C(=CC(=O)N2CCOCC2)c2ccc(Cl)cc2)cc1OC | inactive | 
9 | O=C(O)c1cc(Oc2ccc(C(F)(F)F)cc2Cl)ccc1[N+](=O)[O-] | inactive | 
10 | CNC(=O)ON=C(SC)C(=O)N(C)C | inactive | 
11 | Cc1nn(-c2cc(NS(C)(=O)=O)c(Cl)cc2Cl)c(=O)n1C(F)F | inactive | 
12 | CCOP(=O)(NC(C)C)Oc1ccc(SC)c(C)c1 (stereo not given) | inactive | 
13 | CCOP(=O)(OCC)Oc1cc(C)nc(C(C)C)n1 | inactive | 
14 | CN(C)[C@@H]1C(=O)C(C(N)=O)=C(O)[C@@]2(O)C(=O)C3=C(O)c4c(O)cccc4[C@@](C)(O)[C@H]3[C@H](O)[C@@H]12 | inactive | 
15 | FC(F)C(F)(F)OCC(Cn1cncn1)c1ccc(Cl)cc1Cl (stereo not given) |  | 11.1 µM (active)
16 | COP(=O)(OC)C(O)C(Cl)(Cl)Cl (stereo not given) | inactive | 
17 | C[N+]1(C)CCCCC1 | inactive | 
18 | CCCSP(=O)(OCC)Oc1ccc(Br)cc1Cl (stereo not given) | inactive | 
19 | CCOP(=S)(OCC)Oc1ccc([N+](=O)[O-])cc1 | inactive | 
20 | COP(=O)(OC)SCn1c(=O)oc2cc(Cl)cnc21 | inactive | 

Row | Compound | outcome | AC50
21 | COP(=O)(OC)OC(Br)C(Cl)(Cl)Br (stereo not given) | inactive | 
22 | CC(C1CC1)C(O)(Cn1cncn1)c1ccc(Cl)cc1 (stereo not given) | inactive | 
23 | Nc1nc(N)nc(NC2CC2)n1 | inactive | 
24 | CON=C(C(=O)OC)c1ccccc1CON=C(C)c1cccc(C(F)(F)F)c1 | inactive | 
25 | CNC(=O)ON=C(C)SC | inactive | 
26 | CN1COCN(Cc2cnc(Cl)s2)C1=N[N+](=O)[O-] | inactive | 
27 | CN(C)NC(=O)CCC(=O)O | inactive | 
28 | CCC(=O)Nc1ccc(Cl)c(Cl)c1 | inactive | 
29 | CSc1nc(NC(C)C)nc(NC(C)C)n1 | inactive | 
30 | C=C(C)[C@H]1Cc2c(ccc3c2O[C@@H]2COc4cc(OC)c(OC)cc4[C@@H]2C3=O)O1 |  | 15.7 µM (active)
31 | O=c1ccc(=O)[nH][nH]1 | inactive | 
32 | C#CC(C)(C)NC(=O)c1cc(Cl)cc(Cl)c1 | inactive | 
33 | CC[C@H](C)[C@H]1O[C@]2(C=C[C@@H]1C)C[C@@H]1C[C@@H](C/C=C(\C)[C@@H](O[C@H]3C[C@H](OC)[C@@H](O[C@H]4C[C@H](OC)[C@@H](NC)[C@H](C)O4)[C@H](C)O3)[C@@H](C)/C=C/C=C3\CO[C@@H]4[C@H](O)C(C)=C[C@@H](C(=O)O1)[C@]34O)O2 |  | 29 µM (active)
34 | S=C1NCCN1 | inactive | 
35 | Cc1ccn2nc(S(=O)(=O)Nc3c(F)cccc3F)nc2n1 | inactive | 
36 | CCOP(=S)(OCC)Oc1ccc2c(C)c(Cl)c(=O)oc2c1 | inactive | 
37 | CCOC(=O)COc1cc(-c2nn(C)c(OC(F)F)c2Cl)c(F)cc1Cl | inactive | 
38 | COc1cccc(C(=O)NN(C(=O)c2cc(C)cc(C)c2)C(C)(C)C)c1C | inactive | 
39 | CCc1cnc(C2=NC(C)(C(C)C)C(=O)N2)c(C(=O)O)c1 (stereo not given) | inactive | 
40 | CCCSP(=O)(OCC)SCCC | inactive | 
